{"source": "PubChem BioAssay AID1347426", "about": "(Functional Genomics Laboratory (NCATS/FGL), 2020)", "note": "Screen size: about 31,000 sequences; about 1,400 (4.5%) were called active. The full list was thinned out, with actives kept by preference. Values without a mark were called inactive.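 Rule for the calls: active = median seed-adjusted z-score above 1 or below -1; inactive = the rest.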"}
{"test": "Novel Modifiers of Survival Motor Neuron (SMN) Protein: Gene Identification via Genome-wide siRNA Screen;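 note: luminescence tracks full-length SMN protein made from the SMN2 reporter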", "settings": "HEK293T SMN2-luciferase reporter, siRNA knockdown, 72 h; actives lie on both sides", "method_in_brief": "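HEK293T cells stably expressing an SMN2 splicing/cDNA-luciferase reporter were reverse-transfected with a druggable-genome siRNA library and read by luminescence at 72 hours; hits defined by MAD score above 1.0 or below -1.0.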"}
{"sequence": "CCAACUAUCAGUGACCGUATT against CYP17A1", "median seed-adjusted z-score": "-1.39 (active)"}
{"sequence": "GGAUCACGCAGCUCAAGAUTT against TBX1", "median seed-adjusted z-score": -0.744}
{"sequence": "GAAAUUGACAUGUUGGAUATT against ANXA4", "median seed-adjusted z-score": -0.0932}
{"sequence": "GCCCAUUACUUUACCACUUTT against METTL4", "median seed-adjusted z-score": 0.244}
{"sequence": "GCAUUGUCGUUGCAAUCGATT against CLCA1", "median seed-adjusted z-score": 0.015}
{"sequence": "CGCCUUUCAUUUUUGCUGATT against TGM1", "median seed-adjusted z-score": -0.286}
{"sequence": "AAACAGACAGAGAUAAGUATT against UBE2D3", "median seed-adjusted z-score": "1.62 (active)"}
{"sequence": "AGACCAUCGCAGAGACAGATT against SLC31A2", "median seed-adjusted z-score": 0.401}
{"sequence": "CACGGUCUGUUCUCAGAUUTT against MXD4", "median seed-adjusted z-score": 0.688}
{"sequence": "GCCGCAUCGUAGCUCGUAATT against RRAD", "median seed-adjusted z-score": -0.267}
{"sequence": "GAUCGAUUCAUACCAUAUATT against MCM8", "median seed-adjusted z-score": 0.279}
{"sequence": "GGAUUCCCUUCAAGAUAUATT against NUCB2", "median seed-adjusted z-score": 0.45}
{"sequence": "GAAAAUCUAUCAGAACAUUTT against RAB14", "median seed-adjusted z-score": -0.0567}
{"sequence": "AAGUGACUCUAGUCGUUUATT against REM2", "median seed-adjusted z-score": 0.109}
{"sequence": "CACGUGCAGAGUGUCGAUATT against EEF1D", "median seed-adjusted z-score": 0.421}
{"sequence": "GGACUAUUACAAAUCAAGATT against FLT3", "median seed-adjusted z-score": 0.418}
{"sequence": "GGGUUUUGCUGACAGCUCATT against ZNF48", "median seed-adjusted z-score": -0.116}
{"sequence": "CGAAAGGAGUCUUCACCAATT against PRDX6", "median seed-adjusted z-score": -0.0302}
{"sequence": "CCCUAAAUGUAUCUCGGAATT against GRIN3A", "median seed-adjusted z-score": 0.241}
{"sequence": "GGCUUAUGGAGAUAUGAAUTT against PPFIA2", "median seed-adjusted z-score": 0.176}
{"sequence": "CCUACAAUGUGGUGCAUAUTT against DYRK4", "median seed-adjusted z-score": -0.824}
{"sequence": "GAGAUAGACUUGCUGAGCATT against TRIP6", "median seed-adjusted z-score": "1.03 (active)"}
{"sequence": "CAAGAAUGUUACUAACAAUTT against TPM4", "median seed-adjusted z-score": -0.407}
{"sequence": "GCCUGGGUCAAAUACAGUATT against KLHL20", "median seed-adjusted z-score": -0.0828}
{"sequence": "GUAGGACCCUAAUAUCGAUTT against TEP1", "median seed-adjusted z-score": -0.495}
{"sequence": "CACUAAUCGUGAGCAUGGATT against XRCC5", "median seed-adjusted z-score": "-1.11 (active)"}
{"sequence": "AGCUAGGCCUGGAUAUCGATT against KRT83", "median seed-adjusted z-score": "1.15 (active)"}
{"sequence": "CCCUGUCCUUAGCACUCUATT against GFI1B", "median seed-adjusted z-score": 0.154}
{"sequence": "GUCACGUCUUGAUACCUCUTT against ACAD8", "median seed-adjusted z-score": "1.06 (active)"}
{"sequence": "GCACGAAUUUCAGCACCAATT against HOXD1", "median seed-adjusted z-score": 0.144}
{"sequence": "CUAUGAGGAAUGUCGCAGATT against XPO1", "median seed-adjusted z-score": "1.12 (active)"}
{"sequence": "GGAAAUUAGAUACCGAGGATT against SLC25A30", "median seed-adjusted z-score": 0}
{"sequence": "GGUACUCGGUGGAAACCAATT against CNKSR3", "median seed-adjusted z-score": 0}
{"sequence": "GAGUCACAAUCGCAUGAAATT against FKBP9", "median seed-adjusted z-score": 0.359}
{"sequence": "GUUCAGCCGUGGAAAGAAATT against WFDC6", "median seed-adjusted z-score": 0.0443}
{"sequence": "GCAAGAGAAUUAAACUGCATT against RAB8A", "median seed-adjusted z-score": -0.0436}
{"sequence": "UCGUUUUUACAGAUGUUAATT against SAP18", "median seed-adjusted z-score": "2.14 (active)"}
{"sequence": "GGCCUAUGCAAAAAGAGGATT against BAD", "median seed-adjusted z-score": 0}
{"sequence": "GGCCUAUAAUGAAUACCCUTT against GLRA1", "median seed-adjusted z-score": 0}
{"sequence": "GAUAUGUAUUCAUACUAAUTT against SNX10", "median seed-adjusted z-score": 0.391}
{"sequence": "GGACGAGACUCAGAGUCAUTT against CD93", "median seed-adjusted z-score": -0.0879}
{"sequence": "AGAUACUCACGGACAUUAUTT against COASY", "median seed-adjusted z-score": 0}
{"sequence": "GGGCGGUCAUGGUUUUGAATT against CHST13", "median seed-adjusted z-score": -0.447}
{"sequence": "UCCCAGUUCUGAUACAUAUTT against SAE1", "median seed-adjusted z-score": 0.831}
{"sequence": "CCAUUUGGAUAUCAAAGUATT against ILF2", "median seed-adjusted z-score": -0.19}
{"sequence": "CAACCUACAUGUUUGCUGATT against SCARF1", "median seed-adjusted z-score": -0.324}
{"sequence": "GGAAGUUCAUUACCAGAAUTT against PLCZ1", "median seed-adjusted z-score": 0}
{"sequence": "CAAGUAUGAUCAGCAAUGATT against ENG", "median seed-adjusted z-score": -0.254}
{"sequence": "GGAAUGCUAUGAUAGACGATT against GNAQ", "median seed-adjusted z-score": "-1.23 (active)"}
{"sequence": "CCAAUGCAGUGAUUACCGUTT against HSPA1L", "median seed-adjusted z-score": "-1.27 (active)"}
{"sequence": "GGCUGGACAGUAAUUCAGATT against ANGPTL4", "median seed-adjusted z-score": "1.37 (active)"}
{"sequence": "CAGGCAUCAUAUUUUGAAATT against NUDT3", "median seed-adjusted z-score": 0.674}
{"sequence": "GUAUUUCGAGUAAGUCUAATT against TTPA", "median seed-adjusted z-score": -0.208}
{"sequence": "AAACAAAACUUGCACUUUATT against RASD1", "median seed-adjusted z-score": 0.674}
{"sequence": "GGCGGAGUAUGGAAAGUUATT against UBE2H", "median seed-adjusted z-score": 0}
{"sequence": "GUGCGGUAGCUACUUGUUUTT against RRAD", "median seed-adjusted z-score": -0.267}
{"sequence": "CAUCUGAAGUGGUUAAGCATT against SLC25A26", "median seed-adjusted z-score": 0.0213}
{"sequence": "CCAUCUCAGGAGUUAGCUATT against ZNF281", "median seed-adjusted z-score": "1.19 (active)"}
{"sequence": "CCUGUUUCCGUGAAGAAAATT against CXCR4", "median seed-adjusted z-score": -0.347}
{"sequence": "CGGUGACUCUUUAUGCACATT against PMPCB", "median seed-adjusted z-score": 0.507}
{"sequence": "GGUCGAAAAGCAAACUCAATT against PTPRN2", "median seed-adjusted z-score": -0.104}
{"sequence": "CAAGGGCACAGGCACAAAATT against SBK1", "median seed-adjusted z-score": 0.0587}
{"sequence": "CCACAAGCUGCAUAAGAGATT against SPTBN4", "median seed-adjusted z-score": -0.0625}
{"sequence": "CCCUCGAAUUCGCAUAGAATT against DIS3", "median seed-adjusted z-score": 0.266}
{"sequence": "GGCUCAUAAUGGAGCAGGUTT against TIMM13", "median seed-adjusted z-score": -0.422}
{"sequence": "CCAAUUCCAGGUUAACUUUTT against S100A7A", "median seed-adjusted z-score": 0.212}
{"sequence": "GCUGUUACCUCGACGAGUATT against TSC2", "median seed-adjusted z-score": "1.11 (active)"}
{"sequence": "CCUUGCCUCUAUGAGAUCATT against CHCHD2", "median seed-adjusted z-score": 0.0884}
{"sequence": "CGACAGUCUUGCUGAAAAATT against NOTO", "median seed-adjusted z-score": -0.193}
{"sequence": "CGUGUUCCGAGAAAACGAATT against PLEKHM2", "median seed-adjusted z-score": 0.593}
{"sequence": "GGACAUUCUAGAGAAAGAATT against SUPT5H", "median seed-adjusted z-score": "-4.02 (active)"}
{"sequence": "GAAGCUACAUGGGAAGUGUTT against SIRT7", "median seed-adjusted z-score": -0.427}
{"sequence": "GCAAUUCCAUGAUAAGGAATT against MMP20", "median seed-adjusted z-score": 0.0623}
{"sequence": "GUUGCAAACUUAUCGAGGATT against CCT2", "median seed-adjusted z-score": -0.0508}
{"sequence": "CAACCUUGCGGCAUGCAAATT against PRSSL1", "median seed-adjusted z-score": -0.221}
{"sequence": "CGGCUAGAAGAGGAACAGATT against LSG1", "median seed-adjusted z-score": "1.31 (active)"}
{"sequence": "GCUUUGUAGAAUUUGCAGATT against TRNAU1AP", "median seed-adjusted z-score": 0.52}
{"sequence": "CCACUCUCAUUGUGACUGATT against DDX54", "median seed-adjusted z-score": 0}
{"sequence": "GACCAGAUGUGGACAAUCATT against TAF6", "median seed-adjusted z-score": "-1.36 (active)"}
{"sequence": "CAGUGACUGUUGUUGGUCUTT against PKD1L3", "median seed-adjusted z-score": -0.658}
{"sequence": "GAACCAACUCGGAUAUUGUTT against MEF2A", "median seed-adjusted z-score": -0.0658}
{"sequence": "GAAGGGAAAUGAGUACCGATT against TRIM68", "median seed-adjusted z-score": -0.628}
{"sequence": "GCUUCAUGACAUCCGCAAATT against CTSL3", "median seed-adjusted z-score": "1.07 (active)"}
{"sequence": "CGAUUGCUUUUCUACCAACTT against SCP2", "median seed-adjusted z-score": 0.413}
{"sequence": "GGAGAUACCAGGAACCCAATT against SLC7A13", "median seed-adjusted z-score": 0.121}
{"sequence": "GGAUAUUGCGUUUGGAACATT against TDP1", "median seed-adjusted z-score": -0.352}
{"sequence": "GGACAAGAAUUUUGCCUUUTT against U2AF2", "median seed-adjusted z-score": "2.14 (active)"}
{"sequence": "GGCGAAAAAUUGCUACCGATT against PSMC2", "median seed-adjusted z-score": "-1.96 (active)"}
{"sequence": "GAAUCAAGAAUUAAAGACATT against PIPOX", "median seed-adjusted z-score": "1.06 (active)"}
{"sequence": "GUUCGAAUCAAGAACCCUATT against NT5C3", "median seed-adjusted z-score": -0.456}
{"sequence": "GGCAAGUGCUUCACUCAAATT against ZNF665", "median seed-adjusted z-score": "1.13 (active)"}
{"sequence": "GGACUUGAGAGAUCUCUUUTT against DAB1", "median seed-adjusted z-score": 0.307}
{"sequence": "CAACCAACCUGCAUCUAGATT against TRIM33", "median seed-adjusted z-score": 0.316}
{"sequence": "GGAUCAACCGCUGCUUGAATT against HELT", "median seed-adjusted z-score": -0.192}
{"sequence": "GAGGUUUUAUAUAACCGAUTT against SMC6", "median seed-adjusted z-score": 0.227}
{"sequence": "ACACGGCAUUAAAAAGCUATT against JRK", "median seed-adjusted z-score": -0.624}
{"sequence": "CAUUCGCAUUCAGUCCAUATT against FRAP1", "median seed-adjusted z-score": "-1.02 (active)"}
{"sequence": "CAUCUGAUCCGGGAAAUCATT against GALNT14", "median seed-adjusted z-score": 0}
{"sequence": "GCCCUGAUUUGUGCAAUGATT against PPP1R16B", "median seed-adjusted z-score": -0.892}
{"sequence": "GGCUAAGAAUGACCAUUAUTT against NPR2", "median seed-adjusted z-score": 0.0712}
{"sequence": "CUAAGGAAGUAGUUGAUUATT against HADHB", "median seed-adjusted z-score": -0.188}
{"sequence": "GCUCUGUGCUCUCUAGUGATT against LEFTY1", "median seed-adjusted z-score": 0.383}
{"sequence": "GCAACCACCAAGAGUUUGATT against KCNS1", "median seed-adjusted z-score": -0.167}
{"sequence": "GCAUGGUAUUGGAAUAACUTT against CHEK1", "median seed-adjusted z-score": "-5.1 (active)"}
{"sequence": "GCACGAAGCUUUCCCUGGATT against KRT78", "median seed-adjusted z-score": 0.306}
{"sequence": "ACUUCUACACGUUUCCAAATT against THAP11", "median seed-adjusted z-score": "-1.36 (active)"}
{"sequence": "CUCUACCCGUGCUAUAUAATT against TIGD1", "median seed-adjusted z-score": 0.224}
{"sequence": "CCACAGAUGUGCAUAAACATT against NFKB2", "median seed-adjusted z-score": -0.132}
{"sequence": "CUCUGAUUAUCAUGAGAUATT against SRGAP2", "median seed-adjusted z-score": 0.0323}
